Laboratory results from the supplement of paper PMC8728848.
The full list was thinned out, with the strongest signals kept by preference.

Assays:
Test in all cases: glycan array binding signal (z-score within array); higher = stronger binding
Settings in all cases: glycan notation: IUPAC condensed, linker removed
[1] = biological target: Fuc(a1-2)Gal(b1-3)GlcNAc(b1-2)Man(a1-3)[Fuc(a1-2)Gal(b1-3)GlcNAc(b1-2)Man(a1-6)]Man(b1-4)GlcNAc(b1-4)[Fuc(a1-6)]GlcNAc
Method in brief: (§1)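 Glycan array data came from 3228 arrays in the Consortium for Functional Glycomics database, and only arrays with an available protein sequence were kept. Glycan names were put into IUPAC-condensed notation, and columns mapping to the same glycan were averaged. The binding signal is a within-array Z-score, averaged across arrays of one protein sequence run at different concentrations or buffers and across linkers. A negative Z-score can be read as non-binding.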

[2] = biological target: Fuc(a1-2)Gal(b1-3)GlcNAc(b1-3)[Fuc(a1-2)Gal(b1-3)GlcNAc(b1-6)]GalNAc
Method in brief: as §1

[3] = biological target: Fuc(a1-2)Gal(b1-3)[Fuc(a1-4)]GlcNAc(b1-3)[Gal(b1-4)GlcNAc(b1-6)]Gal(b1-4)Glc
Method in brief: as §1

[4] = biological target: Fuc(a1-2)Gal(b1-4)GlcNAc(b1-3)Gal(b1-4)GlcNAc(b1-2)Man(a1-3)[Fuc(a1-2)Gal(b1-4)GlcNAc(b1-3)Gal(b1-4)GlcNAc(b1-2)Man(a1-6)]Man(b1-4)GlcNAc(b1-4)GlcNAc
Method in brief: as §1

[5] = biological target: Fuc(a1-2)[Gal(a1-3)]Gal(b1-4)GlcNAc
Method in brief: as §1

[6] = biological target: Fuc(a1-2)[Gal(a1-3)]Gal(b1-4)GlcNAc(b1-3)[Fuc(a1-2)[Gal(a1-3)]Gal(b1-4)GlcNAc(b1-6)]GalNAc
Method in brief: as §1

[7] = biological target: Fuc(a1-2)[GalNAc(a1-3)]Gal(b1-3)GlcNAc(b1-6)GalNAc
Method in brief: as §1

[8] = biological target: Fuc(a1-3)[Gal(b1-4)]GlcNAc(b1-3)GalNAc
Method in brief: as §1

Fuc(a1-4)GlcNAc = biological target: Fuc(a1-4)GlcNAc
Method in brief: as §1

Fuc(b1-3)GlcNAc = biological target: Fuc(b1-3)GlcNAc
Method in brief: as §1

[9] = biological target: Gal(a1-3)Gal(b1-4)[Fuc(a1-3)]GlcNAc(b1-2)Man(a1-3)[Gal(a1-3)Gal(b1-4)[Fuc(a1-3)]GlcNAc(b1-2)Man(a1-6)]Man(b1-4)GlcNAc(b1-4)GlcNAc
Method in brief: as §1

Gal(a1-4)GlcNAc = biological target: Gal(a1-4)GlcNAc
Method in brief: as §1

[10] = biological target: Gal(b1-3)GlcNAc(a1-6)Gal(b1-4)GlcNAc
Method in brief: as §1

[11] = biological target: Gal(b1-4)GlcNAc(b1-3)Gal(b1-3)GalNAc
Method in brief: as §1

[12] = biological target: Gal(b1-4)GlcNAc(b1-3)Gal(b1-3)GlcNAc
Method in brief: as §1

[13] = biological target: Gal(b1-4)GlcNAc(b1-3)Gal(b1-4)GlcNAc(b1-2)[Gal(b1-4)GlcNAc(b1-3)Gal(b1-4)GlcNAc(b1-6)]Man(a1-6)[Gal(b1-4)GlcNAc(b1-3)Gal(b1-4)GlcNAc(b1-2)Man(a1-3)]Man(b1-4)GlcNAc(b1-4)GlcNAc
Method in brief: as §1

[14] = biological target: Gal(b1-4)GlcNAc(b1-3)Gal(b1-4)GlcNAc(b1-3)Gal(b1-4)GlcNAc(b1-3)Gal(b1-4)GlcNAc(b1-2)[Gal(b1-4)GlcNAc(b1-3)Gal(b1-4)GlcNAc(b1-3)Gal(b1-4)GlcNAc(b1-3)Gal(b1-4)GlcNAc(b1-6)]Man(a1-6)[Gal(b1-4)GlcNAc(b1-3)Gal(b1-4)GlcNAc(b1-3)Gal(b1-4)GlcNAc(b1-3)Gal(b1-4)GlcNAc(b1-2)Man(a1-3)]Man(b1-4)GlcNAc(b1-4)[Fuc(a1-6)]GlcNAc
Method in brief: as §1

[15] = biological target: Gal(b1-4)GlcNAc(b1-3)Gal(b1-4)GlcNAc(b1-3)Gal(b1-4)GlcNAc(b1-3)Gal(b1-4)GlcNAc(b1-3)Gal(b1-4)GlcNAc(b1-2)Man(a1-3)[Gal(b1-4)GlcNAc(b1-3)Gal(b1-4)GlcNAc(b1-3)Gal(b1-4)GlcNAc(b1-3)Gal(b1-4)GlcNAc(b1-3)Gal(b1-4)GlcNAc(b1-2)Man(a1-6)]Man(b1-4)GlcNAc(b1-4)[Fuc(a1-6)]GlcNAc
Method in brief: as §1

[16] = biological target: Gal3S(b1-3)[Fuc(a1-4)]GlcNAc
Method in brief: as §1

Gal3S(b1-4)Glc = biological target: Gal3S(b1-4)Glc
Method in brief: as §1

[17] = biological target: Gal3S(b1-4)[Fuc(a1-3)]GlcNAc6S
Method in brief: as §1

[18] = biological target: GalNAc(a1-3)GalNAc(b1-3)Gal(a1-4)Gal(b1-4)GlcNAc
Method in brief: as §1

Glc(b1-6)Glc = biological target: Glc(b1-6)Glc
Method in brief: as §1

[19] = biological target: GlcNAc(a1-4)Gal(b1-4)GlcNAc(b1-3)Gal(b1-4)[Fuc(a1-3)]GlcNAc(b1-3)Gal(b1-4)[Fuc(a1-3)]GlcNAc
Method in brief: as §1

[20] = biological target: GlcNAc(b1-2)Man(a1-3)[GlcNAc(b1-2)Man(a1-6)]Man(b1-4)GlcNAc(b1-4)GlcNAc
Method in brief: as §1

Kdn(a2-3)Gal(b1-3)GlcNAc = biological target: Kdn(a2-3)Gal(b1-3)GlcNAc
Method in brief: as §1

[21] = biological target: Man(a1-2)Man(a1-3)[Man(a1-2)Man(a1-6)]Man
Method in brief: as §1

[22] = biological target: Man(a1-2)Man(a1-3)[Man(a1-6)]Man(a1-6)[Man(a1-2)Man(a1-3)]Man(b1-4)GlcNAc(b1-4)GlcNAc
Method in brief: as §1

[23] = biological target: Man(a1-2)Man(a1-6)[Man(a1-3)]Man(a1-6)[Man(a1-2)Man(a1-2)Man(a1-3)]Man
Method in brief: as §1

[24] = biological target: Neu5Ac(a2-3)Gal(b1-3)[GlcNAc(b1-6)]GalNAc
Method in brief: as §1

[25] = biological target: Neu5Ac(a2-3)Gal(b1-3)[Neu5Ac(a2-6)]GalNAc
Method in brief: as §1

Neu5Ac(a2-3)Gal(b1-4)Glc = biological target: Neu5Ac(a2-3)Gal(b1-4)Glc
Method in brief: as §1

[26] = biological target: Neu5Ac(a2-3)Gal(b1-4)GlcNAc(b1-2)Man
Method in brief: as §1

[27] = biological target: Neu5Ac(a2-3)Gal(b1-4)GlcNAc(b1-3)Gal(b1-4)GlcNAc(b1-3)[Neu5Ac(a2-3)Gal(b1-4)GlcNAc(b1-3)Gal(b1-4)GlcNAc(b1-6)]GalNAc
Method in brief: as §1

[28] = biological target: Neu5Ac(a2-3)Gal(b1-4)GlcNAc(b1-3)GalNAc
Method in brief: as §1

[29] = biological target: Neu5Ac(a2-3)Gal(b1-4)[Fuc(a1-3)]GlcNAc(b1-6)[Gal(b1-3)]GalNAc
Method in brief: as §1

[30] = biological target: Neu5Ac(a2-6)Gal(b1-4)GlcNAc
Method in brief: as §1

[31] = biological target: Neu5Ac(a2-6)Gal(b1-4)GlcNAc(b1-3)GalNAc
Method in brief: as §1

[32] = biological target: Neu5Ac(a2-6)GalNAc(b1-4)GlcNAc
Method in brief: as §1

[33] = biological target: Neu5Ac(a2-6)GlcNAc(b1-4)GlcNAc(b1-4)GlcNAc
Method in brief: as §1

B1: BC2LB (Burholderia cenocepacia), B4EH85_BURCJ (protein)
chain: MGSSHHHHHHSSGENLYFQGHMSQPFTHDDLYALLQLAGNDATAVQANGDQAVLDRMRQFMTAQLVEKLPQYDVFVDIATIPYSFDVGSWQNKVKTDAAGEVVACTVTWAGAPGVLPGAAAKFGVGAVVNYFSKATPH
glycan array binding signal (z-score) [1]: -0.135
glycan array binding signal (z-score) [2]: -0.166
glycan array binding signal (z-score) [3]: -0.251
glycan array binding signal (z-score) [4]: 0.245
glycan array binding signal (z-score) [5]: -0.238
glycan array binding signal (z-score) [6]: 6.98
glycan array binding signal (z-score) [7]: 7.53
glycan array binding signal (z-score) [8]: 0.001
glycan array binding signal (z-score) (Fuc(a1-4)GlcNAc): 2.88
glycan array binding signal (z-score) (Fuc(b1-3)GlcNAc): 1.63
glycan array binding signal (z-score) [9]: 0.053
glycan array binding signal (z-score) (Gal(a1-4)GlcNAc): -0.101
glycan array binding signal (z-score) [10]: -0.227
glycan array binding signal (z-score) [11]: -0.131
glycan array binding signal (z-score) [12]: -0.143
glycan array binding signal (z-score) [13]: 11.3
glycan array binding signal (z-score) [14]: -0.198
glycan array binding signal (z-score) [15]: 0.012
glycan array binding signal (z-score) [16]: 0.995
glycan array binding signal (z-score) (Gal3S(b1-4)Glc): 1.52
glycan array binding signal (z-score) [17]: 0.149
glycan array binding signal (z-score) [18]: -0.055
glycan array binding signal (z-score) (Glc(b1-6)Glc): 0.216
glycan array binding signal (z-score) [19]: 1.79
glycan array binding signal (z-score) [20]: -0.234
glycan array binding signal (z-score) (Kdn(a2-3)Gal(b1-3)GlcNAc): -0.201
glycan array binding signal (z-score) [21]: -0.345
glycan array binding signal (z-score) [22]: -0.397
glycan array binding signal (z-score) [23]: -0.2
glycan array binding signal (z-score) [24]: -0.242
glycan array binding signal (z-score) [25]: 2.87
glycan array binding signal (z-score) (Neu5Ac(a2-3)Gal(b1-4)Glc): 5.24
glycan array binding signal (z-score) [26]: 2.39
glycan array binding signal (z-score) [27]: -0.203
glycan array binding signal (z-score) [28]: -0.104
glycan array binding signal (z-score) [29]: -0.247
glycan array binding signal (z-score) [30]: -0.206
glycan array binding signal (z-score) [31]: 10.1
glycan array binding signal (z-score) [32]: -0.418
glycan array binding signal (z-score) [33]: -0.338
